Screening data deposited in PubChem by National Center for Advancing Translational Sciences (NCATS).
LDHA block: inhibitors of human lactate dehydrogenase A; 480,000 compounds, 0.15% hits; purified LDHA, NADH/diaphorase-resazurin fluorescence; active compounds read low; activity change, % (values are at about 110 or 230 µM); P00338; in the data active = activity change below about -30%; inconclusive = mostly about -25% to -30%
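LDH5 2 nM; NADH 0.06 mM, pyruvate 0.2 mM; 200 mM Tris pH 7.4, EDTA, Tween-20; 5 min RT. Detection: diaphorase 0.133 mg/mL + resazurin 37 µM, fluorescence ex540/em590 at 0 and 20 min; normalized to enzyme-free and DMSO wells.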
DT40 TDP1 no CPT: qHTS for Inhibitors of human tyrosyl-DNA phosphodiesterase 1 (TDP1): qHTS in cells in absence of CPT. DT40 Tdp1-/- hTDP1 cells, no CPT, ATP luminescence, 48 h. Potency, µM (doses to about 46.2 µM), most hits filed as inhibitors. 420,000 compounds, 15% hits. AID 686978, 2013; note: nearly all actives have a fitted effect of over 55% in size
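Readout: luminescence from CellTiter-Glo after 30 min in the dark at RT. Cells: DT40 Tdp1-/- with stable hTDP1, 400/well. Exposure: compounds alone, ≥48 hr, 37 °C.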
RORg inh: ROR gamma (mouse) transcription inhibition; P51450; Drosophila S2 Gal4-RORgamma UAS-luciferase reporter, 20 h; Potency, µM (series often up to 53.6 µM), most hits filed as inhibitors; 310,000 compounds, 5.4% hits; note: nearly all actives have a fitted effect of over 60% in size
Target sequence (P51450 whole entry, looked up, the tested form may be a part): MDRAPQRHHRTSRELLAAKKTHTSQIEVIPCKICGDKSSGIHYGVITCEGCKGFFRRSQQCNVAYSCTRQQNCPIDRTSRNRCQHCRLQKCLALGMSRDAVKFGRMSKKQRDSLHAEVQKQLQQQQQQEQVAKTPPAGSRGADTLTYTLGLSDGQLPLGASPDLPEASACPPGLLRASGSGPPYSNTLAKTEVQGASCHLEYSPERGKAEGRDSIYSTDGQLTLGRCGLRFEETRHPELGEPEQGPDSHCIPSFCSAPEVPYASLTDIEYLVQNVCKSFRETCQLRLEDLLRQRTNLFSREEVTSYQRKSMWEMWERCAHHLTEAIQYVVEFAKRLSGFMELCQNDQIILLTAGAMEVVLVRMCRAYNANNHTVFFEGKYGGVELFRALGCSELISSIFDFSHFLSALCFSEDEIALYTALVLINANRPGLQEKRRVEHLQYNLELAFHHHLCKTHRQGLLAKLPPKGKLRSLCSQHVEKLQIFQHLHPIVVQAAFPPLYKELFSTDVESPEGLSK
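Compounds are pin-transferred onto Drosophila Schneider cells expressing a copper-inducible Gal4–ROR gamma transactivation domain fusion. After 1 hr, copper sulfate is added to 700 uM final; luciferase is read 20 hr later.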
IL1B secr inh: inhibitors of inflammasome signaling (IL-1 beta secretion). THP-1 LPS/ATP IL-1B secretion, AlphaLISA, 16 h; active compounds read low. activity change, % at 57.5 µM. 360,000 compounds, 4.7% hits; in the data active = activity change below about -50%; inconclusive = mostly about -30% to -49%
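Secreted IL-1B measured by AlphaLISA bead assay after 16 h compound exposure of THP-1 cells; compounds (final up to 57.5 uM) added 1 h before LPS (250 ng/mL) and ATP (1.25 mM) stimulation; lower signal means less secretion.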
Gal4-VP16 FLuc: Gal4-VP16 reporter inhibition counter-screen; Drosophila S2 Gal4-VP16 UAS-luciferase, luminescence, 20 h; Potency, µM (highest dose often 53.6 µM), usual class: inhibitors; 310,000 compounds, 3.5% hits;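 note: Gal4-VP16 expression switched on by copper sulfate through the metallothionein promoter; nearly all actives have a fitted effect of over 50% in size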
TDP1 cell CPT: growth inhibition of DT40 Tdp1-/-;hTDP1 cells with camptothecin (screen for TDP1 inhibitors) | chicken DT40 Tdp1-/-;hTDP1 cells + 20 nM CPT, ATP luminescence, 48 h | Potency, µM (series often up to 46.2 µM), actives largely listed as inhibitors | 420,000 compounds, 12% hits | AID 686979; note: nearly all actives have a fitted effect of over 55% in size
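Cell growth measured by CellTiter-Glo luminescence after a minimum 48 h, 37 C compound exposure with 20 nM CPT in Tdp1-knockout DT40 cells stably expressing hTDP1, seeded 400/well; qHTS titration format.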
Numbers stand for hits; n = inactive; u = inconclusive; x = no result shown; [ ] = another dose, or the depositor's remark. Hits are enriched below; roughly 18% of the tested compounds scored in any of these assays. Unless noted, calls come from the whole dose curve; as a rule, active = well fitted curve in the direction sought with a large enough effect; inconclusive = small, poorly fitted or top-dose-only effect, or another doubt; inactive = no such curve, though single readings can be large; an effect the other way counts as inactive or inconclusive.

SMILES	LDHA block	DT40 TDP1 no CPT	RORg inh	IL1B secr inh	Gal4-VP16 FLuc	TDP1 cell CPT
CN(C)CCCNC(=O)Cn1ccc2ccc(Br)cc21	n	x	x	x	x	x
CC1CC(Nc2ccccc2)c2ccccc2N1C(=O)c1ccncc1 (stereo unspecified)	n	8.2µM	n	n	n[10 µM]	9.2µM
CCCCCN(C(=O)CCC(=O)OCc1cccc(C)c1)c1c(N)n(CCCC)c(=O)[nH]c1=O	n	u	x	n	x	21µM
CCCn1c(Br)nc2c(=O)n(C)c(=O)n(C)c21	n	x	x	x	x	x
O=C(c1cccs1)N1CCCc2cc(NS(=O)(=O)c3ccc(Cl)cc3)ccc21	n	u	x	x	x	u
Cn1nnc(NC(=S)NC(=O)c2ccc3ccccc3c2)n1	n	n	x	n	x	n
COc1ccc(C(C)NC(=O)CC23CC4CC(CC(C4)C2)C3)cc1 (stereo unspecified)	n	16.4µM	n[1.91 µM]	n	n	u
O=C(CC(c1ccccc1)c1ccccc1)N1CCN(c2ccccn2)CC1	n	18µM	n	n	n	u
O=C(Nc1c(Cl)ccc2nsnc12)c1ccc([N+](=O)[O-])o1	n	u	n	-98	u	u
CC(OC(=O)c1cc(-c2ccco2)nc2ccccc12)C(=O)NC(=O)NC(C)(C)C (stereo unspecified)	n	x	x	x	x	x
C=C(C)COc1ccc(-c2[nH]ncc2Oc2ccc(OC)cc2)c(O)c1	n	u	13µM	n	u	u
COc1ccc(N2CCN(C(=O)c3ccc4c(c3)CC(c3ccccc3)OC4=O)CC2)cc1 (stereo unspecified)	n	21µM	x	n	x	u
C=CCNC(=S)N/N=C(\C)c1ccc(OC)cc1	n	u	0.71µM	n	1.1µM	u
COC(=O)CC1C(=O)NCCN1C(=O)c1sc2ccccc2c1Cl (stereo unspecified)	n	n	n	n	n	n
Cc1cccc(N2CCN(C(=O)C3CCN(S(=O)(=O)N4CCOCC4)CC3)CC2C)c1 (stereo unspecified)	n	21µM	n	n	n	18µM
Cc1cccc(-c2ccc3c(c2)C2CC3CCN2)c1 (stereo unspecified)	n	14.6µM	x	n	x	20.6µM
COc1ccc(CNc2nc(-c3ccc(C(=O)N(C)C)cc3)nc3ccccc23)c(OC)c1	x	u	u	x	n	u
C=C(C)COc1ccc(-c2[nH]ncc2-c2ccc(Br)cc2)c(O)c1	n	5.2µM	7.9µM	-100	10µM	4.6µM
Cc1ccc(C(=O)Nc2nc(=O)n(C(=O)C3CC3)s2)cc1	n	16µM	n	u	n	21µM
CN(C)CCCOC(=O)c1ccc(C(C)(C)C)cc1	n	x	x	x	x	x
O=[N+]([O-])c1cncc([N+](=O)[O-])c1Nc1ccccc1Cl	n	23.1µM	n	n	n	18.4µM
O=C(N/N=C/c1ccc[nH]1)c1cc(-c2cccs2)nc2ccccc12	n	21µM	2.8µM	n	6.3µM	u
CCCCCC1CCC(c2n[nH]c(=S)n2C)CC1 (stereo unspecified)	n	2.9µM	u	n	4µM	7.3µM
O=C(NCc1cccn1Cc1ccccc1)NC12CC3CC(CC(C3)C1)C2	n	x	x	x	x	x
CCOc1ccc(S(=O)(=O)Nc2nc3ccccc3nc2N2CCCC2)cc1	n	x	x	x	x	x
SMILES	LDHA block	DT40 TDP1 no CPT	RORg inh	IL1B secr inh	Gal4-VP16 FLuc	TDP1 cell CPT
CCOC(=O)C1(C)C=C(Nc2ccc(F)cc2)C(=O)N1c1ccc(F)cc1 (stereo unspecified)	n	x	x	x	x	x
CCN(CC)CC(=O)NC(=O)Nc1ccccc1	n	x	x	x	x	x
CCSc1nc2c(c(=O)[nH]c(=O)n2C)n1CC(O)COc1ccccc1C (stereo unspecified)	n	u	n	n	n	15µM
C/C(=N\O)C1(C)CC2=C(CCCC2(C)C)CC1C (stereo unspecified)	n	x	x	x	x	x
O=C(Nc1nnc(-c2ccc(Cl)cc2)o1)C1=COCCO1	n	n	2.5µM	n	1.8µM	n
COc1cc(NC(=O)c2c(F)c(F)c(F)c(F)c2F)c(OC)cc1Cl	n	u	n	-101.1	n	n
O=C(O)Cc1ccc(S(=O)(=O)Cc2ccccc2)cc1	n	x	x	x	x	x
COc1ccc(NC(=O)c2ccco2)cc1NC(=O)c1cccc(C)c1	n	x	x	x	x	x
CC(=O)Nc1sc(C)c(C)c1C(=O)OCC(=O)N(Cc1ccccc1)C(C)C	n	n	x	n	x	u
NC(=O)c1ccsc1NC(=O)c1nc(-c2ccccc2)n(-c2ccccc2)n1	n	u	n	-52	n	u
Cc1c(C(=O)N2CCC(Cc3ccccc3)CC2)cccc1[N+](=O)[O-]	n	u	n	-104	n	u
COc1cc(C(=S)N2CCCC2)ccc1OS(=O)(=O)c1ccc(NC(C)=O)cc1	n	u	n	n	n	15µM
Cc1cccc(C(=O)N2CCN(c3ccc(C(F)(F)F)cn3)CC2)c1C	n	21µM	n	n	u	13µM
COc1cccc(OC)c1OC(=O)COc1ccc2oc3c(c2c1)CCCC3	n	x	x	x	x	x
Cc1cc(Br)c(OCc2ccc(C(=O)N/N=C/c3ccc[nH]3)cc2)c(Br)c1	n	u	x	-62	x	u
N#C/C(=C/c1cc(Br)ccc1OC(F)F)c1ccccn1	n	x	x	x	x	x
CC(C)CN1C(=O)C(=Nc2cccnc2)c2ccccc21	n	4.61µM	n	n	n	3.66µM
CN(CCS(=O)c1ccccc1)Cc1ccc2c(c1)OCCO2 (stereo unspecified)	n	x	x	x	x	x
O=C(c1cc2ccccc2[nH]1)N1CCN(S(=O)(=O)c2cccs2)CC1	n	x	x	x	x	x
O=S(=O)(c1cnc[nH]1)N1CCc2ccccc21	n	23µM	n	n	n	u
CCOC(=O)N1CCc2c(sc(NCc3ccc(N(C)C)cc3)c2C(=O)Nc2ccc(OC)cc2)C1	n	u	x	x	x	21µM
CCc1ccc(NC(=O)C(=O)NCC(O)c2ccccc2)cc1 (stereo unspecified)	n	n	n	n	n	n
O=C(Nc1ccc2oc(-c3ccc4ccccc4c3)nc2c1)c1cccc(Cl)c1Cl	n	5.17µM	x	x	x	8.2µM
Oc1ccccc1C1CC(c2cccs2)=NC(c2ccc(Cl)cc2)N1 (stereo unspecified)	n	4.1µM	u	u	n	21µM
NC(=O)c1ccc(C(=O)NC2CCCc3ccccc32)cc1 (stereo unspecified)	n	x	x	x	x	x
CN1C(=O)CSc2ccc(NC(=O)Nc3ccccn3)cc21	n	u	n	-60	u	29µM
